How the values were obtained:
Assay in all cases: DAPPL (digital affinity profiling via proximity ligation, sequencing); 10 mM Tris-HCl pH 7.5, 50 mM NaCl, 1 mM DTT, 4% glycerol, room temperature, 30 min; GST-TFs on glutathione beads, 16-mer random dsDNA library, 0.1% formaldehyde crosslink after washing; high values mean tight binding
FLI1 = target: T1, FLI1 (Homo sapiens, UniProt Q01543 1-452); settings: protein: recombinant; tags: N-terminal GST; dsDNA, one strand shown
T1 sequence: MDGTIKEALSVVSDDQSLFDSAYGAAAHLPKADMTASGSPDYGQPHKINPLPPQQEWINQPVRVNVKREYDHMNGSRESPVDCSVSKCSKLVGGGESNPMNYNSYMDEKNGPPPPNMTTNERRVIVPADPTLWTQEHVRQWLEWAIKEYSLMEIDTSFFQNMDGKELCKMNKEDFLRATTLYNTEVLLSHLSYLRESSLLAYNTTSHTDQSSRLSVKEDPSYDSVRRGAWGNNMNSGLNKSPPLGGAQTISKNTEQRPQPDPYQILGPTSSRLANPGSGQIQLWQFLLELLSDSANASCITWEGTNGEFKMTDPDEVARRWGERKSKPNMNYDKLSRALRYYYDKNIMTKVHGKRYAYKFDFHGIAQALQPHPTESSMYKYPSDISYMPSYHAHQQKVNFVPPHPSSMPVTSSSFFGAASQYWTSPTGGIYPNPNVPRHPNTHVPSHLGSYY
How it was run: (§1)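 Binding signal is defined as a hexamer's read frequency for one factor over its frequency for the tag-only sample. To obtain reads, GST-fused human transcription factors were expressed in yeast, captured on glutathione beads, barcoded with DNA and pooled with that sample. Pools met 200 nmole of a 16-mer random double-stranded DNA library in Tris/NaCl/DTT/glycerol buffer for 30 min at room temperature before washing, 0.1% formaldehyde crosslinking, proximity ligation (BsaI/T4 ligase, 1 h, 37 °C), PCR and Illumina NextSeq500 sequencing.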

ELK1 = target: T2, ELK1 (Homo sapiens, UniProt P19419 1-428); settings: protein: recombinant; tags: N-terminal GST; dsDNA, one strand shown
T2 sequence: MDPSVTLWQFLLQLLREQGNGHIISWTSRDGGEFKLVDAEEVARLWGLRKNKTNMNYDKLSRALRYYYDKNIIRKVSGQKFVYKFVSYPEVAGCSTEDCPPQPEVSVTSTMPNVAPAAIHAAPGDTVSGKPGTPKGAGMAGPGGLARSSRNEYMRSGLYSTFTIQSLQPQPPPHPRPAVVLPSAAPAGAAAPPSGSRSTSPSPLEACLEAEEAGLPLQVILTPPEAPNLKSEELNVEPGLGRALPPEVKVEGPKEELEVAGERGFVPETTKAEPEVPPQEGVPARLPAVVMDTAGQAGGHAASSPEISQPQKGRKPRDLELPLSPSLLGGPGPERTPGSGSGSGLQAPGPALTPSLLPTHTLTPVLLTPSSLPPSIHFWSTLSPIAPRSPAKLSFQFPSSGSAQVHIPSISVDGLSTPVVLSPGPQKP
How it was run: as §1

GABPA = target: T3, GABPA (Homo sapiens, UniProt Q06546 1-454); settings: protein: recombinant; tags: N-terminal GST; dsDNA, one strand shown
T3 sequence: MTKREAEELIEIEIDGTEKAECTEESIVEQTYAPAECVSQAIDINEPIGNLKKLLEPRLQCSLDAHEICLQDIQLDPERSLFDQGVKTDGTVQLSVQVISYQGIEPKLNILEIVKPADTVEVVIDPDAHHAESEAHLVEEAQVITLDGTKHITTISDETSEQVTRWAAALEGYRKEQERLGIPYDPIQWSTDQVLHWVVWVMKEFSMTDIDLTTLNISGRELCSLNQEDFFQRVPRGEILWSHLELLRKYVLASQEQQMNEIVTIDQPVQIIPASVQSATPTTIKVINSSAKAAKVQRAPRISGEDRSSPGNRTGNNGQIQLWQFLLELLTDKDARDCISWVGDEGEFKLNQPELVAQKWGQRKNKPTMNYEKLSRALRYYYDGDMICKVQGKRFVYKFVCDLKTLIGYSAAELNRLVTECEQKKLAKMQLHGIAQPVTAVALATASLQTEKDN
How it was run: as §1

ERG = target: T4, ERG (Homo sapiens, UniProt P11308 1-479); settings: protein: recombinant; tags: N-terminal GST; dsDNA, one strand shown
T4 sequence: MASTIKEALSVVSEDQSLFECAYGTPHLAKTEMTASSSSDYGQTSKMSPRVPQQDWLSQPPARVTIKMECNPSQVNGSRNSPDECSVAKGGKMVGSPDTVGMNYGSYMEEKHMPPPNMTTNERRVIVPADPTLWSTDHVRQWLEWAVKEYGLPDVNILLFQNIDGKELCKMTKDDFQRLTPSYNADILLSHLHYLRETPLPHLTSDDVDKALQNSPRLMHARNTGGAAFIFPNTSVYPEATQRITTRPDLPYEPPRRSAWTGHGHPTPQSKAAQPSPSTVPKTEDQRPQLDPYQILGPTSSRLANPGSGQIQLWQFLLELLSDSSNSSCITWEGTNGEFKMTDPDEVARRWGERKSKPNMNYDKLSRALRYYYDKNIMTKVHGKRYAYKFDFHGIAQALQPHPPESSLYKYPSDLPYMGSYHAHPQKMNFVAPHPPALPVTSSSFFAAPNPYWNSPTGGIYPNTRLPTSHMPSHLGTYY
How it was run: as §1

ELF1 = ELF1 (Homo sapiens, UniProt P32519 1-619); settings: protein: recombinant; tags: N-terminal GST; dsDNA, one strand shown
ELF1, sequence (P32519 whole entry): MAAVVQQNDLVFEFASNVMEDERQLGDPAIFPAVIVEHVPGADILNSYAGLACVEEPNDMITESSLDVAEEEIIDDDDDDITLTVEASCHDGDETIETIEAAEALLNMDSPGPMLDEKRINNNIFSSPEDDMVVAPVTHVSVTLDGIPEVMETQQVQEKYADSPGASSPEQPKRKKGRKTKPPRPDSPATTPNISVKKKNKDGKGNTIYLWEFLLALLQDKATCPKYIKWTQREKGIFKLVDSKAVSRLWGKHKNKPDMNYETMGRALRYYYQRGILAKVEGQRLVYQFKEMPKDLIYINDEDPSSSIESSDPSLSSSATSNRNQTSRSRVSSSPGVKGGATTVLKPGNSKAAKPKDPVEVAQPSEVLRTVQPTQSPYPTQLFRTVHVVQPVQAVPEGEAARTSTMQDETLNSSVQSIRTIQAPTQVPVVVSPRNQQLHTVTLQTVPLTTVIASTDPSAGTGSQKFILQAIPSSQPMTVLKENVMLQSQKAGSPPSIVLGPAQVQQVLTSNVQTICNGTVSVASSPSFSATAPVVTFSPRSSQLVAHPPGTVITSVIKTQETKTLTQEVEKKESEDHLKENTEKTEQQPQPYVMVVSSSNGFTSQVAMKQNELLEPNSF
How it was run: as §1

EHF = target: T5, EHF (Homo sapiens, UniProt Q9NZC4 1-300); settings: protein: recombinant; tags: N-terminal GST; dsDNA, one strand shown
T5 sequence: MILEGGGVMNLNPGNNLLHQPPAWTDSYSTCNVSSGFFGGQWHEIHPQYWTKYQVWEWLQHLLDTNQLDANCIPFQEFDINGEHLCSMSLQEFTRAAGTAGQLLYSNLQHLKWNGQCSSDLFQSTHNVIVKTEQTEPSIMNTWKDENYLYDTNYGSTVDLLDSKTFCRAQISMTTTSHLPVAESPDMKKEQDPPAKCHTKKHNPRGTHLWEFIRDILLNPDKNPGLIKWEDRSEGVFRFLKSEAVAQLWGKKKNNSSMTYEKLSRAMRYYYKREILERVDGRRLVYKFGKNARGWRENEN
How it was run: as §1

SPI1 = SPI1 (Homo sapiens, UniProt P17947 1-270); settings: protein: recombinant; tags: N-terminal GST; dsDNA, one strand shown
How it was run: as §1

SPIB = SPIB (Homo sapiens, UniProt Q01892 1-262); settings: protein: recombinant; tags: N-terminal GST; dsDNA, one strand shown
SPIB, sequence (Q01892 whole entry): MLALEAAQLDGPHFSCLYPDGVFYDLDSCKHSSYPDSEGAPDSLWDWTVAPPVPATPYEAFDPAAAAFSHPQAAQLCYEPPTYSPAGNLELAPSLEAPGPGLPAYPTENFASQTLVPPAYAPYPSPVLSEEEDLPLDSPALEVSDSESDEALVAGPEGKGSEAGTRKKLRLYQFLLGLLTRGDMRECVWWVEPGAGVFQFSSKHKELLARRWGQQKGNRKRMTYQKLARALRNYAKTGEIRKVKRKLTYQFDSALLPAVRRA
How it was run: as §1

ELK3 = target: T6, ELK3 (Homo sapiens, UniProt P41970 1-407); settings: protein: recombinant; tags: N-terminal GST; dsDNA, one strand shown
T6 sequence: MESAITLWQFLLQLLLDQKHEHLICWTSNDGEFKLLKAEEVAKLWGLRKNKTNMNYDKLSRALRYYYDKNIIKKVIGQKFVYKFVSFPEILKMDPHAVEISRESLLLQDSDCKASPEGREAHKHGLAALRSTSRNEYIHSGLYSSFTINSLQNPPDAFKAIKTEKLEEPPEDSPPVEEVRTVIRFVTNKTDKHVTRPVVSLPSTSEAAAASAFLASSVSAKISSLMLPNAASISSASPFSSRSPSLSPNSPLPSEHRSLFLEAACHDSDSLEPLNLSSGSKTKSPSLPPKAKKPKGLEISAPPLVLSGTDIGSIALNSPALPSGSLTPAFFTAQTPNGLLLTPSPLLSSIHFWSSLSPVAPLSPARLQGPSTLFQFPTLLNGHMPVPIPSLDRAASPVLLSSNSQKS
How it was run: as §1

FEV = target: T7, FEV (Homo sapiens, UniProt Q99581 1-238); settings: protein: recombinant; tags: N-terminal GST; dsDNA, one strand shown
T7 sequence: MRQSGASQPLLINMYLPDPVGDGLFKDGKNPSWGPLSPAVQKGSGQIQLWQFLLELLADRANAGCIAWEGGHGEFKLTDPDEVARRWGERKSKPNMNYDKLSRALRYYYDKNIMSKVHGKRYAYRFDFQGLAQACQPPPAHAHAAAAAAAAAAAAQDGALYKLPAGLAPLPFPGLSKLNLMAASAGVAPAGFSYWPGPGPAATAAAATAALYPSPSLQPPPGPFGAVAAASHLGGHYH
How it was run: as §1

ETV5 = ETV5 (Homo sapiens, UniProt P41161 1-510); settings: protein: recombinant; tags: N-terminal GST; dsDNA, one strand shown
ETV5, sequence (P41161 whole entry): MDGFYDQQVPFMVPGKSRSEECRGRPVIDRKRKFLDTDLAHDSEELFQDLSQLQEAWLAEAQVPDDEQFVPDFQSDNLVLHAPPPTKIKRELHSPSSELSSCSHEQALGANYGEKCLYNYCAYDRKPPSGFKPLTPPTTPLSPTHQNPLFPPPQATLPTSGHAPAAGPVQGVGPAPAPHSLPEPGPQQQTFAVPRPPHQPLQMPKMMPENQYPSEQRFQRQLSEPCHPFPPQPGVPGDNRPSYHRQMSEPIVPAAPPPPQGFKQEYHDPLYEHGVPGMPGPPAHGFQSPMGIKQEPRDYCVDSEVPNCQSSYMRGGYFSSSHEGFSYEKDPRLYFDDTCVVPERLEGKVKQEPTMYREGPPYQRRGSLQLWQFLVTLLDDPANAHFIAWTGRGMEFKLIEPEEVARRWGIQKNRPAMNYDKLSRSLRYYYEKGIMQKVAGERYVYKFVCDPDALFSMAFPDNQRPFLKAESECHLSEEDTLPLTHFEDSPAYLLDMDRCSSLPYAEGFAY
How it was run: as §1

HSF1 = HSF1 (Homo sapiens, UniProt Q00613 1-529); settings: protein: recombinant; tags: N-terminal GST; chain copies: 3; dsDNA, one strand shown
HSF1, sequence (Q00613 whole entry): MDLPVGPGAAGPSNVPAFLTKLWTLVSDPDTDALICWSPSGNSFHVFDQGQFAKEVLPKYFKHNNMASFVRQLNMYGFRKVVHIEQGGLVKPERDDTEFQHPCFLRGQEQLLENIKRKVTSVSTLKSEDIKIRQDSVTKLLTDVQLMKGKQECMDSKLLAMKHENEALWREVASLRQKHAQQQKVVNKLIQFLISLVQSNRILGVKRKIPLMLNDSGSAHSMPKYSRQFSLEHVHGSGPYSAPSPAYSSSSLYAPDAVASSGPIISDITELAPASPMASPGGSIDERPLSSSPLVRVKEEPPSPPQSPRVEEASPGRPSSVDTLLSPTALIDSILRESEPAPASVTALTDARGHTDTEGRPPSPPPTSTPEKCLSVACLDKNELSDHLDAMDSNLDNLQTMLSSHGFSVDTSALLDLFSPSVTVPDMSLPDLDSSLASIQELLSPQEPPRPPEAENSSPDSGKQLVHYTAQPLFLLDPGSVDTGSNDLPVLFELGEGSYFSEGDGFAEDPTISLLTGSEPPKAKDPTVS
How it was run: as §1

SPIC = target: T8, SPIC (Homo sapiens, UniProt Q8N5J4 1-248); settings: protein: recombinant; tags: N-terminal GST; dsDNA, one strand shown
T8 sequence: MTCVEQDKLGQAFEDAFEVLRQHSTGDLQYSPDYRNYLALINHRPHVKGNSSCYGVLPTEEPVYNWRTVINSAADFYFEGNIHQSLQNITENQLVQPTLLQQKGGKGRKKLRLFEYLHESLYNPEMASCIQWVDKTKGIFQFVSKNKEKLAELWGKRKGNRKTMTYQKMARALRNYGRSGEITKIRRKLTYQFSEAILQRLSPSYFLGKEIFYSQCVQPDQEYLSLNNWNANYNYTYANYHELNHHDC
How it was run: as §1

ELF4 = ELF4 (Homo sapiens, UniProt Q99607 1-663); settings: protein: recombinant; tags: N-terminal GST; dsDNA, one strand shown
ELF4, sequence (Q99607 whole entry): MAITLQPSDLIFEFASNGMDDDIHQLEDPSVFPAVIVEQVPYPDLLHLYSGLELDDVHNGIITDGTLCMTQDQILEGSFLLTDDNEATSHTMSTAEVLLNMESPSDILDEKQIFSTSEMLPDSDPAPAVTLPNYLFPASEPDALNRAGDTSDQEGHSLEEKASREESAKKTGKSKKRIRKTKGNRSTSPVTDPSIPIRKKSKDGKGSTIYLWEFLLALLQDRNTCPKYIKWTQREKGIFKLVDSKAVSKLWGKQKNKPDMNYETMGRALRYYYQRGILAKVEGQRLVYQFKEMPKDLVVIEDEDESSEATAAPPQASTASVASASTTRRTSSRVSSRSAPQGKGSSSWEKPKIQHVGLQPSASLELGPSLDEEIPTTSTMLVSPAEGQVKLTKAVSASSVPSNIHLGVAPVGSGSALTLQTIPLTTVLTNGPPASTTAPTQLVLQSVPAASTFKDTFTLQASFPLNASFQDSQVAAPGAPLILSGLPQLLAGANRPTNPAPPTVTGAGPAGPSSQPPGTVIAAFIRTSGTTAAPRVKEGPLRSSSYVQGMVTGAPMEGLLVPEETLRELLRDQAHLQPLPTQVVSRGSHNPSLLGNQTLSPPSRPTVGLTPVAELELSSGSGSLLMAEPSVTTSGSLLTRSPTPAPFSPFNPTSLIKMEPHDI
How it was run: as §1

ELK4 = target: T9, ELK4 (Homo sapiens, UniProt P28324-2 1-405); settings: protein: recombinant; tags: N-terminal GST; dsDNA, one strand shown
T9 sequence: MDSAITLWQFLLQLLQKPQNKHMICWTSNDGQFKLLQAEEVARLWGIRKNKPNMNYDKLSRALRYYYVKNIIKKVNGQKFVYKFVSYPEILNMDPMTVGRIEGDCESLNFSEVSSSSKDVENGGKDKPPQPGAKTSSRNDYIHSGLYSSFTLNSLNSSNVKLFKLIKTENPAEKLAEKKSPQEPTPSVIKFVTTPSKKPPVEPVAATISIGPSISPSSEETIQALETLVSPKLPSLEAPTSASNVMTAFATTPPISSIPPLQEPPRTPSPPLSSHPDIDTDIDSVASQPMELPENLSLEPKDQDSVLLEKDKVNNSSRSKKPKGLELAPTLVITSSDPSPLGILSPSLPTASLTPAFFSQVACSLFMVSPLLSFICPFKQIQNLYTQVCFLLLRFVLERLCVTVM
How it was run: as §1

ETV2 = target: T10, ETV2 (Homo sapiens, UniProt O00321 1-342); settings: protein: recombinant; tags: N-terminal GST; dsDNA, one strand shown
T10 sequence: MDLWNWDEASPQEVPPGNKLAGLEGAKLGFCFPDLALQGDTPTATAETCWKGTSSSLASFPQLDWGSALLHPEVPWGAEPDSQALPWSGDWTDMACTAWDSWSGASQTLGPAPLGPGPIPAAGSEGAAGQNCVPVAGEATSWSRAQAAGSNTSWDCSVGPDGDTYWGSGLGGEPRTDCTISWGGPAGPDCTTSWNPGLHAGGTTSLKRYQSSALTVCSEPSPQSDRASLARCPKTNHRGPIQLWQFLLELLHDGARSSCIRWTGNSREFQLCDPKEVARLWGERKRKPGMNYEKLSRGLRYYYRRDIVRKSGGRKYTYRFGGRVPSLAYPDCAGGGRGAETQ
How it was run: as §1

ELF3 = target: T11, ELF3 (Homo sapiens, UniProt P78545 1-371); settings: protein: recombinant; tags: N-terminal GST; dsDNA, one strand shown
T11 sequence: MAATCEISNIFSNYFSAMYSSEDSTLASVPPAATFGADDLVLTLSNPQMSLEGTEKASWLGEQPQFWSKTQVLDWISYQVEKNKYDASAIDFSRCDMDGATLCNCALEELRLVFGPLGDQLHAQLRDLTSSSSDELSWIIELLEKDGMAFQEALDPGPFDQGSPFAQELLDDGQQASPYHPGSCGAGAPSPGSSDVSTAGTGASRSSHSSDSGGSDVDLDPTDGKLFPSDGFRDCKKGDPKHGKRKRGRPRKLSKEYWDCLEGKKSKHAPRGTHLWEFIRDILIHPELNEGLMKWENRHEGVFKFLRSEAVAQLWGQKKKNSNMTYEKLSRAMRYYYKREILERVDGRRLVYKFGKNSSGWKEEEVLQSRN
How it was run: as §1

Sequence | binding signal (FLI1) | binding signal (ELK1) | binding signal (GABPA) | binding signal (ERG) | binding signal (ELF1) | binding signal (EHF) | binding signal (SPI1) | binding signal (SPIB) | binding signal (ELK3) | binding signal (FEV) | binding signal (ETV5) | binding signal (HSF1) | binding signal (SPIC) | binding signal (ELF4) | binding signal (ELK4) | binding signal (ETV2) | binding signal (ELF3)
CTGGGT | 1.21 fold enrichment (6-mer frequency, TF over GST control) | 1.1 fold enrichment (6-mer frequency, TF over GST control) | 1.18 fold enrichment (6-mer frequency, TF over GST control) | 1.12 fold enrichment (6-mer frequency, TF over GST control) | 1.17 fold enrichment (6-mer frequency, TF over GST control) | 1.12 fold enrichment (6-mer frequency, TF over GST control) | 1.13 fold enrichment (6-mer frequency, TF over GST control) | 1.09 fold enrichment (6-mer frequency, TF over GST control) | 1.1 fold enrichment (6-mer frequency, TF over GST control) | 1.06 fold enrichment (6-mer frequency, TF over GST control) | 1.05 fold enrichment (6-mer frequency, TF over GST control) | 1.04 fold enrichment (6-mer frequency, TF over GST control) | 1.17 fold enrichment (6-mer frequency, TF over GST control) | 1.13 fold enrichment (6-mer frequency, TF over GST control) | 1.2 fold enrichment (6-mer frequency, TF over GST control) | 1.22 fold enrichment (6-mer frequency, TF over GST control) | 1.12 fold enrichment (6-mer frequency, TF over GST control)
TGGGTT | 1.17 fold enrichment (6-mer frequency, TF over GST control) | 1.11 fold enrichment (6-mer frequency, TF over GST control) | 1.18 fold enrichment (6-mer frequency, TF over GST control) | 1.1 fold enrichment (6-mer frequency, TF over GST control) | 1.1 fold enrichment (6-mer frequency, TF over GST control) | 1.18 fold enrichment (6-mer frequency, TF over GST control) | 1.01 fold enrichment (6-mer frequency, TF over GST control) | 1.02 fold enrichment (6-mer frequency, TF over GST control) | 1.01 fold enrichment (6-mer frequency, TF over GST control) | – | 1.06 fold enrichment (6-mer frequency, TF over GST control) | 1.03 fold enrichment (6-mer frequency, TF over GST control) | 1.07 fold enrichment (6-mer frequency, TF over GST control) | 1.09 fold enrichment (6-mer frequency, TF over GST control) | 1.03 fold enrichment (6-mer frequency, TF over GST control) | 1.08 fold enrichment (6-mer frequency, TF over GST control) | 1.11 fold enrichment (6-mer frequency, TF over GST control)

Reference: article PMC7862700, “An all-to-all approach to the identification of sequence-specific readers for epigenetic DNA modifications on cytosine”
